Screening data deposited in PubChem by Broad Institute.
Pf Dd2 growth: P. falciparum Dd2 growth inhibitors, primary screen, SYBR Green fluorescence, single dose replicates; 72 h; active compounds read low; activity change, % at 10 µM; 94,000 compounds, 2.3% hits; in the data active = activity change below about -80%; inconclusive = no clear call, values can overlap the other calls
C diff HTS: C. difficile growth inhibitors, primary screen, HTS. AID 1259249, 2017. Clostridium difficile clinical isolate growth, OD600, 24 h; active compounds read low. growth activity, negative = inhibition, % at 16 µg/mL (by protocol). 86,000 compounds, 0.25% hits;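 active = mean growth activity at or below -80% and every replicate also at or below -80%; inconclusive = mean at or below -80% but some replicate above -80%; inactive = mean growth activity above -80%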
Each line names hits and unclear results; the compound was inactive in the other large screens. Sampled rows, rich in hits. Any-hit rate of the full collection: about 2.3%.

C[C@@H]1CCCCO[C@H](CN(C)S(=O)(=O)c2ccc(Cl)cc2)[C@@H](C)CN([C@@H](C)CO)C(=O)c2cc(NC(=O)Nc3cccc4ccccc34)ccc2O1	Pf Dd2 growth -81
C[C@@H]1CN([C@H](C)CO)C(=O)Cc2cc(NS(=O)(=O)c3ccc(F)cc3)ccc2O[C@@H]1CN(C)Cc1ccc(Oc2ccccc2)cc1	none
C[C@H](CO)N1C[C@H](C)[C@H](CN(C)Cc2ccc(Oc3ccccc3)cc2)Oc2ccc(NC(=O)Nc3ccc(C(F)(F)F)cc3)cc2CC1=O	none
CN(C)CC(=O)Nc1ccc2c(c1)[C@@H]1C[C@H](CC(=O)NCc3ccccc3)O[C@H](CO)[C@@H]1O2	none (no result: C diff HTS)
C/C=C/c1ccc2c(c1)[C@H]1[C@H](CCN1C(=O)C1CCCC1)[C@@H](CO)N2	Pf Dd2 growth -86
C[C@H]1CN([C@@H](C)CO)C(=O)c2cc(-c3ccc(C(=O)N(C)C)cc3)cnc2O[C@@H]1CN(C)C(=O)C1CC1	none
C[C@@H]1CN([C@@H](C)CO)C(=O)c2cc(C#Cc3ccccc3F)cnc2O[C@H]1CN(C)C(=O)Cc1ccncc1	none
O=C(C[C@@H]1CC[C@@H](NC(=O)c2ccc(F)cc2)[C@@H](CO)O1)NCCc1ccncc1	none
Cc1noc(C)c1NC(=O)N(C)C[C@@H]1Oc2c(NC(=O)Nc3ccc(C(F)(F)F)cc3)cccc2C(=O)N([C@@H](C)CO)C[C@@H]1C	none (no result: C diff HTS)
COc1ccc(S(=O)(=O)N(C)C[C@@H]2OCCCC[C@H](C)Oc3ccc(NC(=O)c4ccncc4)cc3C(=O)N([C@@H](C)CO)C[C@H]2C)cc1	none
CS(=O)(=O)N1[C@H](C#N)[C@@H](c2ccccc2-c2ccc(F)cc2)[C@@H]1CO	none
C[C@@H]1CN([C@H](C)CO)C(=O)c2cccc(NC(=O)CCCCCC(=O)Nc3ccccc3N)c2O[C@@H]1CN(C)Cc1ccc(-c2ccccc2)cc1	Pf Dd2 growth -89
C[C@H](CO)N1C[C@H](C)[C@@H](CN(C)S(=O)(=O)c2ccc(Cl)cc2)Oc2ccc(NC(=O)Nc3ccc4c(c3)OCO4)cc2C1=O	none
C[C@@H]1CN([C@@H](C)CO)C(=O)c2cccc(NC(=O)c3nc4ccccc4s3)c2O[C@H]1CN(C)C(=O)Nc1cccc2ccccc12	Pf Dd2 growth -94.2 (no result: C diff HTS)
CC=Cc1ccc2n(c1=O)C[C@H]1[C@H](CO)[C@@H](C(=O)N3CCOCC3)[C@@H]2N1CC1CCCC1 (mixture of isomers)	none (no result: Pf Dd2 growth)
COc1ccc(S(=O)(=O)N(C)C[C@@H]2Oc3ncc(-c4ccncc4)cc3C(=O)N([C@H](C)CO)C[C@H]2C)cc1	none
COc1ccc(CN2C[C@@H](C)[C@@H](OC)CN(C)C(=O)c3cc(NC(=O)c4nc5ccccc5s4)ccc3OC[C@H]2C)cc1	none (no result: C diff HTS)
COc1ccc2c3c(n(C)c2c1)[C@@H](CO)N(CC1CCCCC1)CC31CCN(C(=O)CN(C)C)CC1	Pf Dd2 growth inconclusive
N#Cc1cccc(-c2ccc([C@@H]3[C@@H](CO)N4CCCCN(S(=O)(=O)c5ccccc5)C[C@@H]34)cc2)c1	none
C[C@@H]1CN([C@H](C)CO)C(=O)c2cccc(NC(=O)CCCCCC(=O)Nc3ccccc3N)c2O[C@H]1CN(C)Cc1ccncc1	none
O=C(Nc1ccc(-c2ccccc2)cc1)[C@@H]1[C@@H](CO)[C@@H]2Cn3c(cccc3=O)[C@@H]2N1CC1CCCCC1	Pf Dd2 growth -82.1
COCC(=O)N1CC2(C1)CN(Cc1cccc(Cl)c1)[C@H](CO)c1[nH]c3cc(OC)ccc3c12	none
CCCC#Cc1ccc([C@@H]2[C@@H](C#N)N(C(=O)C3CCCC3)[C@H]2CO)cc1	none
COc1ccc(S(=O)(=O)Nc2ccc3c(c2)C(=O)N([C@@H](C)CO)C[C@@H](C)[C@@H](CN(C)S(=O)(=O)c2ccc(C)cc2)OCCCC[C@@H](C)O3)cc1	none (no result: C diff HTS)
CO[C@@H]1CN(C)C(=O)c2ccc(NC(=O)c3ccc(-c4ccccc4)cc3)cc2OC[C@@H](C)NC[C@H]1C	Pf Dd2 growth -87
COc1ccc(CN(C)C[C@@H]2OCCCC[C@@H](C)Oc3ccc(NC(=O)Nc4cccc5ccccc45)cc3C(=O)N([C@H](C)CO)C[C@@H]2C)cc1	none
N#C[C@@H]1[C@H](c2ccccc2/C=C/c2ccccc2)[C@H](CO)N1S(=O)(=O)c1cccc(F)c1	none
O=C(C[C@H]1C[C@@H]2c3cc(NC(=O)Nc4ccccc4)ccc3O[C@@H]2[C@H](CO)O1)NCc1ccccc1	Pf Dd2 growth -88
CCC(=O)N1[C@H](CO)[C@H](c2ccccc2)[C@@H]1CN(CC1CC1)S(C)(=O)=O	none
C[C@H](CO)N1C[C@H](C)[C@H](CN(C)C(=O)c2ccccc2F)Oc2ncc(C#Cc3cccc(F)c3)cc2C1=O	none
COCC(=O)N1CCC2(CC1)CN(Cc1ccccc1Cl)[C@H](CO)c1[nH]c3cc(OC)ccc3c12	Pf Dd2 growth -83
CC(=O)N(C)C[C@@H]1Oc2cc(C#CC3CC3)ccc2S(=O)(=O)N([C@@H](C)CO)C[C@@H]1C	none
CC(C)NC(=O)N1[C@@H](C#N)[C@@H](c2ccc(C#CC3CCCC3)cc2)[C@@H]1CO	none
COc1ccc(NC(=O)N(C)C[C@H]2Oc3ncc(-c4cccnc4)cc3C(=O)N([C@H](C)CO)C[C@@H]2C)cc1	Pf Dd2 growth -83
C[C@@H]1CN([C@@H](C)CO)C(=O)c2cc(NC(=O)Nc3ccc4c(c3)OCO4)ccc2O[C@@H](C)CCCCO[C@H]1CN(C)Cc1ccc(Cl)c(Cl)c1	none
COCC(=O)N1CC(=O)N2[C@H](C1)[C@H](c1ccc(C#CC3CCCC3)cc1)[C@@H]2CO	none
COc1ccc2c3c([nH]c2c1)[C@H](CO)N(C(=O)C1CC1)CC31CCN(C(=O)c2ccncc2)CC1	none (no result: C diff HTS)
COCC#Cc1ccc(CC[C@H]2O[C@H]3CC[C@H](CO)O[C@H]3C[C@@H]2n2cc(C3CC3)nn2)cc1	Pf Dd2 growth -86.9
COc1cccc(NC(=O)N(C)C[C@H]2Oc3cc(C#Cc4ccccc4)ccc3S(=O)(=O)N([C@H](C)CO)C[C@H]2C)c1	none
C[C@H](CO)N1C[C@H](C)[C@H](CN(C)C(=O)c2cc(Cl)cc(Cl)c2)OCc2ccccc2-c2c(n(C)c3ccccc23)C1=O	Pf Dd2 growth -87
CO[C@H]1CN(C)C(=O)c2cc(NC(=O)c3ccc(Oc4ccccc4)cc3)ccc2OC[C@@H](C)NC[C@@H]1C	Pf Dd2 growth -90
COc1ccc2c3c([nH]c2c1)[C@H](CO)N(Cc1ccccc1Cl)CC31CCN(C(C)=O)CC1	Pf Dd2 growth -89
COc1ccc(S(=O)(=O)N(C)C[C@@H]2OCCCC[C@@H](C)Oc3ccc(NC(=O)NC4CCCCC4)cc3C(=O)N([C@@H](C)CO)C[C@H]2C)cc1	none
CNC(=O)C[C@H]1CC[C@@H]2[C@H](COC[C@H](O)CN2C(=O)Nc2ccc(Cl)c(Cl)c2)O1	none
COc1ccc(S(=O)(=O)Nc2ccc3c(c2)C(=O)N([C@H](C)CO)C[C@@H](C)[C@@H](CN(C)C(=O)Nc2cccc4ccccc24)OCCCC[C@@H](C)O3)cc1	Pf Dd2 growth -86 (no result: C diff HTS)
COc1ccc2c3c([nH]c2c1)[C@H](CO)NCC31CCN(C(=O)C2CCOCC2)CC1	none
